Only some compounds are listed: those with a hit (about 21% of all), similar ones and a draw of the others.
NS1 inh: blocks influenza NS1 protein function | Potency, µM (doses to about 46.1 µM) | hit rate 0.4% among 270,000 | AID 2326; also: actives are rising curves; nearly all actives have a fitted effect of over 50% in size
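A cell-based growth assay was used: compounds that relieve NS1-induced slow growth of budding yeast raise OD600. Assay medium was yeast nitrogen base with ammonium sulphate and -URA supplement, pH 6.0, with 2% galactose.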
Pf growth 96h: P. falciparum growth inhibition at 96 hours | hit rate 6.9% among 320,000 | AID 504834 | P. falciparum luciferase reporter growth, 96 h | Potency, µM (doses to about 28.7 µM), hits mostly inhibitors; active = well fitted inhibition curve with a large enough effect; inconclusive = small, poorly fitted or top-dose-only effect, or another doubt; inactive = no such curve, though single readings can be large or run the other way
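Luminescence readout: decreased luciferase signal marks inhibited growth of reporter-expressing P. falciparum in infected red cells (2% hematocrit, 0.05% parasitemia final), exposed to compound two generations (96 h, 37 C, 5% CO2).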
Pf growth 48h: inhibits P. falciparum growth in the first generation, 48 h. P. falciparum luciferase growth in erythrocytes, 48 h. Potency, µM (top dose mostly 28.7 µM), hits mostly inhibitors. hit rate 5.9% among 310,000. AID 504832; active = well fitted inhibition curve with a large enough effect; inconclusive = small, poorly fitted or top-dose-only effect, or another doubt; inactive = no such curve, though single readings can be large or run the other way
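Erythrocytes infected with P. falciparum carrying an integrated firefly luciferase reporter (2% hematocrit, 0.1% parasitemia final) were exposed to compounds in RPMI 1640 with 0.5% Albumax at 37 C, 5% CO2. Growth inhibition was scored as reduced luminescence.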
CHX counter: counter-screen hit for Shiga toxin inhibitors, cycloheximide. cell reporter, cycloheximide protein synthesis inhibition counterscreen. max response, %. hit rate 12% among 300,000. AID 2314; in the data active = max response mostly above about 13%, no sharp cut-off; inactive = mostly below about 14%; also: read at 38.3 µM for the half of the compounds with a filed dose
Shiga toxin inh: inhibitors of Shiga toxin in Vero cells; inhibition, % at 38.7 µM; hit rate 9.2% among 290,000; AID 2315; Vero cells, Shiga toxin protein synthesis inhibition reporter; in the data active = inhibition mostly above about 28%, no sharp cut-off; inactive = mostly below about 43%
SARS PLP yeast: blocks SARS-CoV papain-like protease in a yeast assay. S. cerevisiae expressing SARS-CoV PLpro, growth rescue. Potency, µM (highest dose often 32.9 µM), most hits filed as activators. hit rate 0.19% among 330,000. AID 485353; also: nearly all actives have a fitted effect of over 55% in size
Numbers stand for hits; n = inactive; u = inconclusive; x = not tested or not shown; [ ] = another dose, or the depositor's remark. Unless noted, calls follow the shape of the full dose curve.

SMILES	NS1 inh	Pf growth 96h	Pf growth 48h	CHX counter	Shiga toxin inh	SARS PLP yeast
CCn1c(SCC(=O)N/N=C/c2ccccc2OCC(=O)O)nnc1-c1ccc(C)cc1	n	n	n	n	n	n
O=C(COc1ccc(Cl)cc1Cl)OCC(=O)N1CCCc2ccccc21	n	n	n	n	n	n
COc1ccc(/C=C2\SC(=S)N(CCC(=O)Nc3cccc(O)c3)C2=O)cc1	n	n	n	39	62	n
Cc1[nH]c2ccccc2c1/C=N/NC(=O)c1cccc(Br)c1	n	n	n	26	n	n
COc1ccc(S(=O)(=O)N2CCCC(C(=O)NCc3ccc4c(c3)OCO4)C2)cc1 (stereo not drawn)	n	n	2.08µM	n	n	n
COc1cc2c(cc1NCc1ccc3c(c1)OCO3)oc1ccccc12	n	n	n	37	68	n
CCOC(=O)c1sc2nc(-c3cccnc3)ccc2c1N	n	n	n	50	84	n
Cc1ccccc1C(C)NS(=O)(=O)c1ccc2c(c1)OCCO2 (stereo not drawn)	x	x	x	x	x	n
Cc1cc(C)cc(NC(=O)C2C3C=CC4(O3)C2C(=O)N(CCCN(C)C)C4C(=O)NC2CCCC(C)C2C)c1 (stereo not drawn)	n	n	n	n	n	n
COc1ccc(OC)c(C2C(C(=O)Nc3cccnc3)=C(C)NC3=C2C(=O)CCC3)c1 (stereo not drawn)	n	n	n	n	n	n
O=C(Nc1ccncc1)c1cn(-c2ccccc2)nc1-c1cccs1	n	2.9µM	x	44	n	n
Clc1cccc(Cl)c1CSc1nnc(-c2ccncc2)s1	n	2.1µM	2.6µM	n	n	n
CC(=O)NCCC(=O)Nc1cc(S(=O)(=O)N2CCOCC2)ccc1N1CCCC1	x	n	11.7µM	x	x	n
CCOCCc1nn2c(=O)cc(CSCC(=O)Nc3ccc(OC)cc3)nc2s1	n	n	n	n	n	n
O=C(CCC1CCCC1)N1CCC(N2CCCCCC2)CC1	n	n	n	n	n	n
COc1cc(OC)c(C(=O)OCC(=O)NCC2CCCCC2)cc1OC	x	n	n	x	x	n
Cn1cc(C=O)c(-c2ccc3c(c2)OCCCO3)n1	n	n	n	44	83	n
COc1cc(C(=O)NCCc2ccc(F)cc2)ccc1OCC(=O)N1CCOCC1	x	n	n	x	x	n
COc1ccc(-c2noc(CNS(=O)(=O)c3ccc(NC(C)=O)cc3)n2)cc1	n	u	n	n	n	n
CCc1ccc(C(=O)COC(=O)c2cccs2)cc1	n	x	n	23.4	n	n
CCCN(CCC)CC(O)COc1ccc2c(c1)OCO2 (stereo not drawn)	x	u	n	n	n	n
COC(=O)CC(NC(=O)c1ccc(C)cc1)c1ccccc1 (stereo not drawn)	n	n	x	n	n	n
O=c1c(C=NCc2cccs2)c(O)n(C2CCCCC2)c(=O)n1C1CCCCC1	n	u	x	n	n	n
Cc1cn([C@H](C(=O)NCCCCCCCCCCC(=O)N2CCN(C(=O)OC(C)(C)C)CC2)[C@@H](C)O)nn1	x	9.3µM	10µM	x	x	n
Cc1nn2c(nc(N3CCCCC3)c3ccccc32)c1C=O	n	5.2µM	3.3µM	n	n	n
SMILES	NS1 inh	Pf growth 96h	Pf growth 48h	CHX counter	Shiga toxin inh	SARS PLP yeast
CC(C)(C)n1nnnc1C(c1ccc(F)cc1)N(Cc1ccc(F)cc1)Cc1ccco1 (stereo not drawn)	n	n	u	16	n	n
Cn1c(=O)n(C)c2cc(NS(=O)(=O)c3ccc(Br)s3)ccc21	n	9.28µM	n	n	n	n
CC1CCCN(c2ccc3nc4ccccc4c(=O)n3n2)C1 (stereo not drawn)	x	u	n	n	n	n
Cc1ccc(C(=O)O/N=C(\N)c2ccccc2)c(Cl)c1	n	n	n	36	n	n
Cc1cc(C(=O)Cn2nc(C(=O)O)c3ccccc3c2=O)c(C)n1CC(F)(F)F	x	n	n	36.3	188.8	n
CCOC(=O)c1c(NC(=O)C2c3ccccc3Oc3ccccc32)sc(C(=O)N(CC)CC)c1C	n	0.93µM	1.5µM	n	n	n
CC(C)c1ccc2c(c1)[C@H]1OCC[C@H]1[C@@H](c1cccs1)N2	n	n	n	69.8	58.9	n
CCCCCCCCCCCCOCCOCCOCCOCCO	x	x	x	n	n	x
Cc1ccc(C(=O)NCCCc2ccccc2)s1	n	u	u	52.8	134.1	n
CC1(OC(=O)C2CCCC2)C(=O)C=C2C=C(c3ccsc3)N(Cc3ccccc3)C=C2C1=O (stereo not drawn)	n	u	12µM	n	n	n
Cc1ccc(NC(=O)C(=O)NCc2ccc(/C=N/NC(=O)c3c(C)nc4ccccn34)o2)cc1	n	n	n	28	n	n
O=C(CN1C(=O)CCC1=O)Nc1nc(-c2cccs2)cs1	n	n	n	n	n	n
Cc1ccc(CSCC(=O)NCc2ccc(F)cc2)cc1	x	u	n	n	n	n
CN1CCC2(CC1)Nc1nc(SCc3ccc(Cl)cc3)nn1C1=C2CN(C)CC1	n	n	3.3µM	n	n	u
Cc1cc(=O)nc2c3ccccc3n(C(C)C(=O)Nc3c(F)c(F)c(F)c(F)c3F)n12 (stereo not drawn)	x	n	3.3µM	n	n	n
COc1cc(C#N)c(NC(=S)N2CCOCC2)cc1OC	x	n	n	n	n	n
O=c1oc2cc(O)ccc2c2c1CCCC2	n	n	n	n	n	n
CS(=O)(=O)c1ccc(-c2nnc(NC(=O)c3cccc(N4C(=O)CCC4=O)c3)o2)cc1	x	n	n	x	x	n
CCN(CC)CCCN1C(=O)C(=O)/C(=C(/O)c2ccc(Cl)cc2)C1c1ccccn1 (stereo not drawn)	n	n	n	n	n	n
CN1C(=O)/C(=C/c2cccc(Cl)c2)Sc2ccc(C(=O)NCc3cccnc3)cc21	x	u	9.3µM	n	n	n
C[C@]12c3[nH]c4cc(-c5ccco5)ccc4c3CCN1C(=O)[C@@H](CC(=O)NCc1cccc(C(F)(F)F)c1)C[C@@H]2C(=O)N1CCCCC1	x	x	x	x	x	n
CCOC(=O)C1CCCN(c2c(NCCN3CCCCC3C)c(=O)c2=O)C1 (stereo not drawn)	n	4.7µM	n	n	n	n
Cc1cccc(NC(=O)c2nc[nH]c2C(=O)N[C@@H](Cc2ccccc2)C(=O)OCc2ccccc2)c1	u	u	u	n	n	n
Cc1ccc(C2CC(c3ccccc3)=NN2c2ccccc2)o1 (stereo not drawn)	n	u	u	21	64	n
CC(/C=N/NC(=O)c1cccs1)=C\c1ccccc1	x	u	n	42	145	n
SMILES	NS1 inh	Pf growth 96h	Pf growth 48h	CHX counter	Shiga toxin inh	SARS PLP yeast
Cc1ccc(C(=O)N/C(=C\c2ccc(-c3ccccc3[N+](=O)[O-])o2)C(=O)NCCCN(C)C)cc1	n	5.2µM	2.6µM	n	n	n
COC(=O)[C@@]12CCCN1[C@H](c1ccc(-c3ccc(OC)cc3)cc1)[C@@H]1C(=O)N(C)C(=O)[C@@H]12	x	9.3µM	5.9µM	x	x	n
COc1cc(/C=C2\C(=N)N3N=C(S(C)(=O)=O)SC3=NC2=O)cc(OC)c1OCCOc1cccc(C)c1	n	n	n[0.00184 µM]	n	n	n
COc1ccc(-n2c(SCc3cn4c(C)cccc4n3)nc3ccccc3c2=O)cc1OC	n	u	n	n	n	n
Cc1cccc(OCC(=O)Nc2ccc(NC(=O)c3ccccc3)cc2)c1	n	u	n	n	n	n
Cc1cc(C)cc(N(CC(=O)NCc2ccco2)C(=O)c2snc(C(N)=O)c2N)c1	n	4.7µM	n	33	36	n
O=C(CCCOc1ccc(Cl)cc1Cl)N1CCCc2ccccc21	n	n	x	30	56	n
Cn1ncc2c(c(SCc3ccc(Cl)cc3Cl)nn2C)c1=O	n	u	7.38µM	n	n	n
CCC(NC(=O)c1ccc(C#CC2(O)CCCCC2)cc1)C(=O)O (stereo not drawn)	n	n	n	n	n	n
CN(C)C(CNC(=O)c1ccc(-c2ccccc2)cc1)c1ccccc1 (stereo not drawn)	n	u	u	n	n	n
Cc1ccc(NC(=O)C2CCN(c3ncnc4c3nc3n4CCCCC3)CC2)nc1	n	n	n	n	n	n

Screening data: PubChem, National Center for Advancing Translational Sciences (NCATS)
